Eight compounds from PubChem BioAssay (NCI) can be followed below.

What all share (assay): NCI-60 one-dose screen, 48 h (100 = growth as untreated, 0 = no growth, -100 = all killed)
One assay has as its system EKVX NSCLC. The conditions noted are these: 10 µM unless noted.
The next assay deals with SN12C renal. The conditions noted are these: 10 µM unless noted.
The subject of another assay is UO-31 renal. The conditions noted are these: 10 µM unless noted.
A further assay deals with TK-10 renal. As to conditions: 10 µM unless noted.
The subject of a further assay is ACHN renal. As to conditions: 10 µM unless noted.
A further assay has as its system CAKI-1 renal. The conditions noted are these: 10 µM unless noted.
Another assay relates to A498 renal. The conditions noted are these: 10 µM unless noted.
A further assay relates to CCRF-CEM leukemia. The conditions noted are these: 10 µM unless noted.
The next assay relates to MOLT-4 leukemia. The conditions noted are these: 10 µM unless noted.
For the next assay, the system named is SR leukemia. The conditions noted are these: 10 µM unless noted.
The subject of a further assay is RPMI-8226 leukemia. The conditions noted are these: 10 µM unless noted.
The test system of the next assay is OVCAR-8 ovarian. As to conditions: 10 µM unless noted.
The test system of another assay is OVCAR-5 ovarian. As to conditions: 10 µM unless noted.
Another assay deals with OVCAR-4 ovarian. As to conditions: 10 µM unless noted.
A further assay concerns SK-OV-3 ovarian. As to conditions: 10 µM unless noted.
In a further assay the test system is IGROV1 ovarian. As to conditions: 10 µM unless noted.
The next assay deals with OVCAR-3 ovarian. The conditions noted are these: 10 µM unless noted.
The next assay concerns HS 578T breast. The conditions noted are these: 10 µM.
In a further assay the test system is NCI/ADR-RES ovarian. As to conditions: 10 µM unless noted.
The test system of another assay is SK-MEL-2 melanoma. As to conditions: 10 µM.

The panel holds about 83,000 compounds, 20% with a hit somewhere; the sample as a whole holds those more often.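 Interpretation: 100, growth as untreated; towards 0, rising growth inhibition; 0, no net growth; 0 to -100, cell death. Compounds scoring below 10 were considered active.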 A number with no mark means an inactive call. The source made the active and inactive calls.

As for `C=CC(=O)N1CCC[C@H](n2c(=O)n(-c3ccc(Oc4ccccc4)cc3)c3c(N)ncnc32)C1`, the growth was 57.4% with EKVX NSCLC; 71% in the assay with SN12C renal; 50.5% in the assay with UO-31 renal; 27.6% in the assay on TK-10 renal; 41.2% with ACHN renal; 69.1% in the assay on CAKI-1 renal. For the same compound, the growth with A498 renal is 81.2%; in the assay on CCRF-CEM leukemia, 82.3%; with MOLT-4 leukemia it was 68.5%; in the assay on SR leukemia, 74%; with RPMI-8226 leukemia, 76.4%; in the assay on OVCAR-8 ovarian it was 65.8%. The growth was 86.6% with OVCAR-5 ovarian; 85.3% in the assay with OVCAR-4 ovarian; 3% (active) in the assay with SK-OV-3 ovarian; 30.7% with IGROV1 ovarian; 76.4% with OVCAR-3 ovarian.
With `Cc1cc(C2(c3ccc(O)c(C)c3)OS(=O)(=O)c3ccccc32)ccc1O`, the growth with EKVX NSCLC is 111%; in the assay with SN12C renal it was 101%; with UO-31 renal it was 64.7%; in the assay on TK-10 renal, 111%; in the assay with ACHN renal it was 108%; with CAKI-1 renal, 97.6%. The growth in the assay with A498 renal was 94.2%; in the assay with CCRF-CEM leukemia it was 101%; in the assay on MOLT-4 leukemia it was 91.1%; in the assay on SR leukemia it was 97.2%; with RPMI-8226 leukemia, 99.3%; in the assay with OVCAR-8 ovarian, 107%. The growth in the assay on OVCAR-5 ovarian is 110%; in the assay on OVCAR-4 ovarian it was 107%; with SK-OV-3 ovarian it was 111%; in the assay with IGROV1 ovarian it was 105%; with OVCAR-3 ovarian it was 119%; in the assay on HS 578T breast, 101%. Moreover, the growth with NCI/ADR-RES ovarian was 109%.
With `COC(=O)[C@@H](NC(=O)[C@@H](OC)[C@@H]1Cc2cc3cc(OC4CC(OC5CC(O)C(O)C(C)O5)C(O)C(C)O4)c(C)c(O)c3c(O)c2C(=O)[C@H]1OC1CC(OC2CC(OC3CC(C)(O)C(O)C(C)O3)C(O)C(C)O2)C(O)C(C)O1)C(C)C` (stereo not given in full), the growth with EKVX NSCLC is 25.3%; in the assay with SN12C renal it was 13.2%; with UO-31 renal, 7.39% (active); in the assay on TK-10 renal, 21.7%; in the assay with ACHN renal, 0.317% (active); with CAKI-1 renal it was 20%. For the same compound, the growth in the assay with A498 renal is -83.2% (active); in the assay with CCRF-CEM leukemia it was 7.92% (active); with MOLT-4 leukemia, 1.35% (active); in the assay with SR leukemia, -8.16% (active); in the assay with RPMI-8226 leukemia it was -1.18% (active); in the assay on OVCAR-8 ovarian, 12.6%. For the same compound, the growth was 2.67% (active) in the assay with OVCAR-5 ovarian; 13.4% in the assay on OVCAR-4 ovarian; 20.4% in the assay with SK-OV-3 ovarian; 32.3% in the assay with IGROV1 ovarian; 15.3% with OVCAR-3 ovarian; -13.9% (active) in the assay on HS 578T breast. Moreover, in the assay on NCI/ADR-RES ovarian, the growth was 69.6%.
For the compound `Cc1ccc(-[n+]2c3cc(N)c(C)cc3nc3cc(C)c(Nc4ccccc4)cc32)cc1`, the growth was -22.6% (active) in the assay with EKVX NSCLC; -70.6% (active) with SN12C renal; -86.8% (active) with UO-31 renal; -18.4% (active) with TK-10 renal; -92% (active) in the assay on ACHN renal; -42.2% (active) in the assay on CAKI-1 renal. Moreover, the growth with A498 renal was -84.5% (active); in the assay with CCRF-CEM leukemia, 1.93% (active); in the assay on MOLT-4 leukemia, -2.02% (active); with SR leukemia, -39.1% (active); with RPMI-8226 leukemia, -36.5% (active); in the assay with OVCAR-8 ovarian, -6.17% (active). Further, the growth in the assay on OVCAR-5 ovarian was -61.3% (active); with OVCAR-4 ovarian, -38.7% (active); with SK-OV-3 ovarian, -90.4% (active); with IGROV1 ovarian it was -59.5% (active); in the assay on OVCAR-3 ovarian, -97.4% (active); in the assay with HS 578T breast, 18.8%. The growth with NCI/ADR-RES ovarian was -21.8% (active).
For `Clc1ccc(C(Cn2ccnc2)OCc2ccsc2Cl)c(Cl)c1` (stereo not given), the growth with EKVX NSCLC was 48.4%; in the assay on SN12C renal, 65.6%; in the assay on UO-31 renal, 25.8%; with TK-10 renal, 71.6%; with ACHN renal, 56.9%; with CAKI-1 renal it was 42.4%. In addition, the growth in the assay on A498 renal was 49.8%; with CCRF-CEM leukemia it was 43.4%; in the assay on MOLT-4 leukemia, 17.3%; with SR leukemia, 17.3%; in the assay on RPMI-8226 leukemia it was 37.6%; with OVCAR-8 ovarian it was 57.2%. Also, the growth is 68.9% in the assay on OVCAR-5 ovarian; 52.7% with OVCAR-4 ovarian; 70.7% in the assay with SK-OV-3 ovarian; 40.9% with IGROV1 ovarian; 55.7% in the assay on OVCAR-3 ovarian; 30.8% with HS 578T breast. For the same compound, in the assay with NCI/ADR-RES ovarian, the growth is 23.1%.
As for `COc1cc(C2CC(c3ccc(Cl)cc3)=NN2c2ccc(Cl)cc2)cc(OC)c1OC` (stereo not given), the growth with SK-MEL-2 melanoma is 98.8%; with SN12C renal it was 88.4%; with UO-31 renal, 77.1%; in the assay with TK-10 renal, 98%; in the assay with ACHN renal it was 86%; in the assay on CAKI-1 renal, 82.3%. The growth in the assay with A498 renal was 88%; with CCRF-CEM leukemia, 84.7%; in the assay on MOLT-4 leukemia, 67.8%; with SR leukemia it was 98.7%; with RPMI-8226 leukemia it was 83.3%; with OVCAR-8 ovarian it was 101%. Further, the growth with OVCAR-5 ovarian was 88.1%; in the assay on OVCAR-4 ovarian, 83.2%; in the assay on SK-OV-3 ovarian, 98.2%; in the assay on IGROV1 ovarian, 94.8%; with HS 578T breast, 84%; in the assay with NCI/ADR-RES ovarian, 95.6%.
Consider `CC(=O)OCCC/C(=C\c1ccc2ccccc2c1)[N+](=O)[O-]`, for which the growth is -68.5% (active) in the assay on SK-MEL-2 melanoma; 42.1% with EKVX NSCLC; -99.8% (active) in the assay on UO-31 renal; -64.4% (active) in the assay on TK-10 renal; -22.4% (active) in the assay with A498 renal; -49.4% (active) with CCRF-CEM leukemia. Moreover, the growth was -26.1% (active) in the assay with MOLT-4 leukemia; -33.8% (active) in the assay on SR leukemia; -91.3% (active) with OVCAR-8 ovarian; -93.2% (active) with OVCAR-5 ovarian; 11.1% with OVCAR-4 ovarian; 57.9% with SK-OV-3 ovarian. Further, the growth was -82.3% (active) in the assay with IGROV1 ovarian, -96.6% (active) in the assay on OVCAR-3 ovarian and -40% (active) with HS 578T breast.
As for `O=C(CNc1nc(-c2ccc(Cl)cc2)cs1)Nc1ccc(-c2nc3ccccc3s2)cc1`, the growth in the assay with EKVX NSCLC is 102%; in the assay on SN12C renal, 101%; in the assay with UO-31 renal it was 75%; in the assay on TK-10 renal, 66.5%; in the assay with ACHN renal, 105%; in the assay on CAKI-1 renal it was 94.2%. The growth in the assay on A498 renal was 102%; with CCRF-CEM leukemia it was 93%; with MOLT-4 leukemia, 92.7%; in the assay on SR leukemia, 89.7%; in the assay on RPMI-8226 leukemia, 87.4%; with OVCAR-8 ovarian, 98%. Also, the growth is 90.4% with OVCAR-5 ovarian; 70.5% in the assay with OVCAR-4 ovarian; 95% in the assay on SK-OV-3 ovarian; 59.1% in the assay on IGROV1 ovarian; 94% in the assay on OVCAR-3 ovarian; 91.3% in the assay on HS 578T breast. Besides, in the assay with NCI/ADR-RES ovarian, the growth is 94.2%.
